Reference: PubChem BioAssay (NCATS)
Inconclusive results are not listed. Activity calls are given as the source filed them. The call rests on the fitted dose curve; in most records, active means well fitted inhibition curve with a large enough effect; inconclusive means small, poorly fitted or top-dose-only effect; inactive means flat fitted curve, though single readings scatter.

Columns and labels:
CRL-7250 = normal cell line; test: Cytotoxic Profiling of Annotated Libraries Using Quantitative High-Throughput Screening (AID 1296008); conditions: Five cell lines viability, CellTiter-Glo ATP luminescence, 48-72 h; max response: active compounds read low; on max response: on the % scale 0 is the no-effect control and ±100 the full control effect
Outline: (§1)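 Compounds were pin-transferred onto cells and incubated 48 or 72 hr at 37 degree Celsius, 95% humidity. CellTiter-Glo was added, plates sat 10 min at room temperature, then ATP-coupled luminescence was imaged as the viability read-out.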

HEK293 = test: as above; conditions: Five cell lines viability, CellTiter-Glo ATP luminescence, 48-72 h; max response: active compounds read low
Outline: as §1

HaCat = test: as above; conditions: Five cell lines viability, CellTiter-Glo ATP luminescence, 48-72 h; max response: active compounds read low
Outline: as §1

KB-3-1 = test: as above; conditions: Five cell lines viability, CellTiter-Glo ATP luminescence, 48-72 h; max response: active compounds read low
Outline: as §1

NIH3T3 [1] = test: as above; conditions: Five cell lines viability, CellTiter-Glo ATP luminescence, 48-72 h; max response: active compounds read low
Outline: as §1

NIH3T3 [2] = test: qHTS assay to identify novel small-molecules to repurpose for Merkel cell carcinoma treatment (AID 1296009); conditions: MCC and control cell lines, CellTiter-Glo viability, 72 h; at 44.8 µM (top of the series) unless noted
Outline: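 qHTS format: cells treated with library compounds in DMSO across 8 (NPC) or 11 (MIPE) concentrations. Readout after 72 hr at 37 degree celsius was CellTiter-Glo luminescence.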

Measured: max response
Further: nearly all actives have a fitted effect of over 60% in size.

O=S(=O)(O)c1ccc(Nc2ncnc3c2ncn3[C@@H]2O[C@H](CO)[C@@H](O)[C@H]2O)cc1
inactive: CRL-7250 | HEK293 -6.97% | HaCat -25.7% | KB-3-1 | NIH3T3 [1] | NIH3T3 [2]

CCCCS(=O)(=O)NC(Cc1ccc(OCCCCC2CCNCC2)cc1)C(=O)O (stereo unspecified)
inactive: CRL-7250 -1.48% | HEK293 -14% | HaCat 4.29% | KB-3-1 0.365% | NIH3T3 [1] | NIH3T3 [2]

COc1ccc([C@H]2OC[C@H]3[C@@H]2CO[C@@H]3c2ccc(O[C@@H]3O[C@H](CO)C(O)[C@H](O)[C@H]3O)c(OC)c2)cc1OC (stereo partly specified)
inactive: CRL-7250 -2.87% | HEK293 1.89% | HaCat -9.63% | KB-3-1 -3.78% | NIH3T3 [1] | NIH3T3 [2] inactive [at 17.4 µM]

Cc1ccccc1-c1cc(N2CCN(C)CC2)ncc1N(C)C(=O)C(C)(C)c1cc(C(F)(F)F)cc(C(F)(F)F)c1
inactive: CRL-7250 1.9% | HEK293 -6.53% | HaCat -0.694% | KB-3-1 -5.47% | NIH3T3 [1] | NIH3T3 [2]

C=C1CC23CC1CCC2C12OC(=O)C(C)(C(O)C(O)C1O)C2C3C(=O)O (stereo unspecified)
inactive: CRL-7250 -6.36% | HEK293 -2% | HaCat 2.72% | KB-3-1 | NIH3T3 [1] | NIH3T3 [2]

CC1(CO)CCCC2(C)C3COC(=O)C3=CC(O)C12 (stereo unspecified)
inactive: CRL-7250 1.03% | HEK293 -8.01% | HaCat -5.37% | KB-3-1 | NIH3T3 [1] | NIH3T3 [2]

CC1(C)CC[C@]2(C(=O)O[C@@H]3O[C@H](CO)[C@@H](O)[C@H](O)[C@H]3O)CC[C@]3(C)C(=CCC4[C@@]5(C)C[C@@H](O)[C@H](O)[C@@](C)(CO)C5[C@H](O)C[C@]43C)C2[C@@H]1O (stereo partly specified)
inactive: CRL-7250 | HEK293 -12.5% | HaCat 1.4% | KB-3-1 | NIH3T3 [1] | NIH3T3 [2] inactive [at 17.4 µM]

CCCN(CCN1CCN(c2ccccc2OC)CC1)C1CCc2ncsc2C1 (stereo unspecified)
inactive: CRL-7250 -14.3% | HEK293 0.117% | HaCat -2.7% | KB-3-1 | NIH3T3 [1] | NIH3T3 [2]

CC(C)[C@@](O)(c1ccc2cc(OC(F)F)c(OC(F)F)cc2c1)c1cn[nH]n1
inactive: CRL-7250 -0.82% | HEK293 -10.2% | HaCat -0.148% | KB-3-1 5.26% | NIH3T3 [1] | NIH3T3 [2]

CC1(C)CC[C@]2(C(=O)O[C@@H]3O[C@H](CO[C@@H]4O[C@H](CO)[C@@H](O)[C@H](O)[C@H]4O)[C@@H](O)[C@H](O[C@@H]4O[C@H](CO)[C@@H](O)[C@H](O)[C@H]4O)[C@H]3O)[C@H](O)C[C@]3(C)C(=CCC4[C@@]5(C)CC[C@H](O[C@@H]6OC[C@@H](O)[C@H](O)[C@H]6O)[C@@](C)(C(=O)O)C5CC[C@]43C)[C@@H]2C1 (stereo partly specified)
inactive: CRL-7250 -2.05% | HEK293 -13.5% | HaCat -5.99% | KB-3-1 2.29% | NIH3T3 [1] | NIH3T3 [2] inactive [at 9.27 µM]

CC(=O)[C@@H]1C[C@H](C(C)(C)O[C@@H]2O[C@H](CO)[C@@H](O)[C@H](O)[C@H]2O)CC[C@@]2(CO)OC(=O)C[C@@H]12
inactive: CRL-7250 -8.92% | HEK293 0.131% | HaCat 4.13% | KB-3-1 1.24% | NIH3T3 [1] | NIH3T3 [2] inactive [at 17.4 µM]

C[C@@]1(O)[C@H](O)[C@@H](CO)O[C@H]1n1cnc2c(=O)[nH]c(N)nc21
inactive: CRL-7250 0.111% | HEK293 0.681% | HaCat -4.96% | KB-3-1 | NIH3T3 [1] | NIH3T3 [2]

CC(CCO)CCC1C2(C)CCCC(C)(C)C2CC[C@@]1(C)O (stereo partly specified)
inactive: CRL-7250 | HEK293 -13.3% | HaCat -19.9% | KB-3-1 7.08% | NIH3T3 [1] | NIH3T3 [2]

COc1ccc(CCC(=O)O)c(O[C@@H]2O[C@H](CO)[C@@H](O)[C@H](O)[C@H]2O)c1
inactive: CRL-7250 | HEK293 -2.75% | HaCat 3.93% | KB-3-1 -5.8% | NIH3T3 [1] | NIH3T3 [2]

CCCCCOC(=O)Nc1nc(=O)n(C2O[C@H](C)[C@@H](O)[C@H]2O)cc1F (stereo partly specified)
inactive: CRL-7250 | HEK293 -11.1% | HaCat -6.73% | KB-3-1 | NIH3T3 [1] | NIH3T3 [2]

C=CCC1=C[C@]2(OC)[C@H](C)[C@@H](c3ccc(OC)c(OC)c3)O[C@]2(OC)CC1=O
inactive: CRL-7250 4.13% | HEK293 -10.4% | HaCat -0.368% | KB-3-1 | NIH3T3 [1] | NIH3T3 [2]

C=C1C2CCC3CC2(CC(O)C2(O)C1CC(OC1OC(CO)C(O)C(O)C1O)C2(C)C)CC3(C)O (stereo unspecified)
inactive: CRL-7250 -0.056% | HEK293 4.37% | HaCat -5.66% | KB-3-1 -0.357% | NIH3T3 [1] | NIH3T3 [2] inactive [at 17.4 µM]

O=C(/C=C/c1ccc(O)c(O)c1)O[C@@H]1[C@@H](O)[C@H](OC2CCCCC2O)O[C@H](CO)[C@H]1O (stereo partly specified)
inactive: CRL-7250 4.08% | HEK293 1.79% | HaCat 2.85% | KB-3-1 9.07% | NIH3T3 [1] | NIH3T3 [2] inactive [at 17.4 µM]

Cc1cc(CO)c(O)c(C(=O)CC2CC(=O)NC(=O)C2)c1
inactive: CRL-7250 | HEK293 4.74% | HaCat -10.8% | KB-3-1 | NIH3T3 [1] | NIH3T3 [2]

COC(=O)C1=COC(OC2OC(CO)C(O)C(O)C2O)C2C(C)CC(=O)C12O (stereo unspecified)
inactive: CRL-7250 | HEK293 2.83% | HaCat -24.6% | KB-3-1 | NIH3T3 [1] | NIH3T3 [2] inactive [at 17.4 µM]

CC1=COC(OC2OC(CO)C(O)C(O)C2O)C2C(CO)CC(OC(=O)/C=C/c3ccc(O)cc3)C12 (stereo unspecified)
inactive: CRL-7250 0.792% | HEK293 0.352% | HaCat 1.84% | KB-3-1 | NIH3T3 [1] | NIH3T3 [2] inactive [at 17.4 µM]

C=C1C(=O)OC2CC(COC(=O)C(C)C)=C(C(C)CCCOC(C)=O)[C@@H](OC(C)=O)C12 (stereo partly specified)
inactive: CRL-7250 -4.9% | HEK293 5% | HaCat 4.28% | KB-3-1 | NIH3T3 [1] | NIH3T3 [2] inactive [at 17.4 µM]

Cc1ccc(C)c(NC(=O)CNS(=O)(=O)c2ccc3[nH]c(=O)oc3c2)c1
inactive: CRL-7250 | HEK293 -17.1% | HaCat -0.793% | KB-3-1 8.68% | NIH3T3 [1] | NIH3T3 [2]

CC1(C)CCCC2(C)c3c4c(c(=O)oc(=O)c3=CCC12)=CCC1C(C)(C)CCCC41C (stereo unspecified)
inactive: CRL-7250 -2.61% | HEK293 2.74% | HaCat 0.0105% | KB-3-1 | NIH3T3 [1] | NIH3T3 [2] inactive [at 17.4 µM]

C=C(C(=O)O)[C@H]1C[C@]2(C)C(=O)CC[C@]23O[C@H]1C[C@@H]3C
inactive: CRL-7250 -1.57% | HEK293 -7.61% | HaCat 1.8% | KB-3-1 4.05% | NIH3T3 [1] | NIH3T3 [2]

Cc1occc1C(=O)n1ccnc1
inactive: CRL-7250 -1.62% | HEK293 0.475% | HaCat 4.32% | KB-3-1 0.152% | NIH3T3 [1] | NIH3T3 [2]
